Results reported in PubChem BioAssay (NCI).
Compounds without any hit were thinned out: in the full panel of roughly 83,000, 20% have a hit.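 Each cell line was grown in a 96-well plate and treated with one concentration of compound for 48 hours. Values below 10 were considered active.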 The source made the active and inactive calls.

Tested on: MDA-MB-468 breast
Experiment: NCI-60 one-dose screen, 48 h (100 = growth as untreated, 0 = no growth, -100 = all killed)
Settings: 10 µM unless noted

Row | Compound | growth
1 | COc1ccc(C/C(C)=C(\c2ccc(Cl)cc2)c2ccc(OCCN3CCCCC3)cc2)cc1 | 98.2% (inactive)
2 | CC(=O)c1cnc2ccc(-c3cc(Cl)c(O)c(Cl)c3)nc2c1NC1CCC(CN(C)C)CC1 (stereo unspecified) | -62% [2.5 µM] (active)
3 | COc1ccc2[nH]cc(C3(c4c[nH]c5ccc(OC)cc45)C(=O)Nc4ccc(F)cc43)c2c1 | 96.9% (inactive)
4 | CCn1c2c(c3ccccc31)SC1c3cccn3CCN1C2=S (stereo unspecified) | -1.66% (active)
5 | COc1c2ccccc2c(OC)c2[nH]c(=O)ccc12 | 60.9% (inactive)
6 | CC(=O)c1cc(Br)ccc1O | 103% (inactive)
